Measured potencies and affinities stand elsewhere. The source made the active and inactive calls.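 How the source made its calls: active means signal-lowering compounds whose fitted half-maximal concentration is at or below twice the top tested dose in every run; inconclusive means runs disagree, flat 30 to 70% inhibition, or poor curve fit; inactive means the rest.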
These molecules were tested against Protein S100-A4 (Homo sapiens) (UniProt P26447) (assay: S100A4-myosin IIA binding inhibitor potency, dose response, biochemical, fluorescence polarization, cherry-picked hits (AID 687001)). Settings: FP, S100A4/TAMRA-myosin IIA peptide binding; series mostly up to 11 µM.
Protein S100-A4 (Homo sapiens), sequence (P26447 whole entry, looked up): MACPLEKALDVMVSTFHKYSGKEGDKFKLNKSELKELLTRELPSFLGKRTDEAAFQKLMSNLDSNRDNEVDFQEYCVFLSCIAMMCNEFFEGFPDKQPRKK

| SMILES | outcome |
| --- | --- |
| COc1cc(Cl)ccc1OCc1cc(C(=O)N2CCCCCCC2)no1 | inactive |
| COc1ccc(C#Cc2ccc([C@H]3[C@H]4CN(S(=O)(=O)c5ccccc5)CCCCN4[C@H]3CO)cc2)cc1 | inactive |
| Cc1cc(C)c(C(=O)COC(=O)CNC(=O)c2ccccc2C)c(C)c1 | inactive |
| COC(=O)c1ccc2c(=O)n(CCN3CCOCC3)c(SCC(=O)Nc3ccccc3Cl)nc2c1 | inactive |
| Cn1nc(C(F)(F)F)c(-c2ccc(Br)cc2)c1NC(=O)C1CCC1C(=O)O (stereo not given) | inactive |
| Cc1cccc2c(CC(=O)Nc3ccccc3)noc12 | inactive |
| CC(NC(=O)COC(=O)c1cc([N+](=O)[O-])ccc1N1CCOCC1)c1ccc(F)cc1 (stereo not given) | inactive |
| CC(C)[C@H](NC(=O)c1ccccc1F)C(=O)NCc1ccc(S(N)(=O)=O)cc1 | inactive |
| COc1ccc(CN2CC3(CN(C(=O)c4ccccc4)C3)c3c([nH]c4cc(OC)ccc34)[C@H]2CO)cc1 | inactive |
| CN(C)S(=O)(=O)c1ccc(NC(=O)CN2CCN(c3ccccn3)CC2)cc1 | inactive |
| CN(CC1CCCN(CCc2ccc(Cl)cc2)C1)C(=O)CC(F)(F)F (stereo not given) | inactive |
| Cc1nc(Nc2cccc(O)c2)c2oc3ccccc3c2n1 | inactive |
| NC(=O)NC(Cc1ccccc1)C(=O)NCCCSc1ccccc1 (stereo not given) | inactive |
| C[C@@H]1CN([C@H](C)CO)C(=O)c2cc(C#CC3CC3)cnc2O[C@@H]1CN(C)S(C)(=O)=O | inactive |
| COc1ccc(CN(C)C[C@@H]2Oc3ccc(NC(=O)Cc4ccccc4)cc3CC(=O)N([C@@H](C)CO)C[C@H]2C)cc1 | inactive |
